# Columns and labels:
# Experiment in all cases: DAPPL (digital affinity profiling via proximity ligation, sequencing); 10 mM Tris-HCl pH 7.5, 50 mM NaCl, 1 mM DTT, 4% glycerol, room temperature, 30 min; GST-TFs on glutathione beads, 16-mer random dsDNA library, 0.1% formaldehyde crosslink after washing; high values mean tight binding
# Conditions in all cases: protein: recombinant; tags: N-terminal GST; dsDNA, one strand shown
# GABPA = molecular target: T1, GABPA (Homo sapiens, UniProt Q06546 1-454)
# T1 sequence: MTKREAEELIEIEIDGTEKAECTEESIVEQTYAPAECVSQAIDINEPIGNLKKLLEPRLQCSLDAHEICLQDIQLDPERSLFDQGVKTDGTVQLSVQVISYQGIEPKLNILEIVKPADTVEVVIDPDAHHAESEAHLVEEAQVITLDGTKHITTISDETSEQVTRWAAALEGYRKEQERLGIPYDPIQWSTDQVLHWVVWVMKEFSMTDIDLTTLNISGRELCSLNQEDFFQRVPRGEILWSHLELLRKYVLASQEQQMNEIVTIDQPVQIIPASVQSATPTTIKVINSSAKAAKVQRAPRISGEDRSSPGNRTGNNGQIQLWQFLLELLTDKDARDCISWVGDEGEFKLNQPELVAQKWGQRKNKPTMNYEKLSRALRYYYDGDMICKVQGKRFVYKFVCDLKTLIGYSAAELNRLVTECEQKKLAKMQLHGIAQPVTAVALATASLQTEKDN
# Outline: (§1)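 A tag-only sample was pooled with DNA-barcoded human transcription factors that had been expressed in yeast as GST fusions and captured on glutathione beads. The pools were incubated for 30 min at room temperature with 200 nmole of a random double-stranded 16-mer DNA library in Tris/NaCl/DTT/glycerol buffer, then washed, crosslinked with 0.1% formaldehyde, proximity-ligated (BsaI/T4 ligase, 1 h, 37 °C), PCR-amplified and sequenced on an Illumina NextSeq500. Binding signal is each hexamer's read frequency for a factor divided by its frequency for the tag-only sample.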
# ELF1 = ELF1 (Homo sapiens, UniProt P32519 1-619)
# Sequence of ELF1 (P32519 whole entry): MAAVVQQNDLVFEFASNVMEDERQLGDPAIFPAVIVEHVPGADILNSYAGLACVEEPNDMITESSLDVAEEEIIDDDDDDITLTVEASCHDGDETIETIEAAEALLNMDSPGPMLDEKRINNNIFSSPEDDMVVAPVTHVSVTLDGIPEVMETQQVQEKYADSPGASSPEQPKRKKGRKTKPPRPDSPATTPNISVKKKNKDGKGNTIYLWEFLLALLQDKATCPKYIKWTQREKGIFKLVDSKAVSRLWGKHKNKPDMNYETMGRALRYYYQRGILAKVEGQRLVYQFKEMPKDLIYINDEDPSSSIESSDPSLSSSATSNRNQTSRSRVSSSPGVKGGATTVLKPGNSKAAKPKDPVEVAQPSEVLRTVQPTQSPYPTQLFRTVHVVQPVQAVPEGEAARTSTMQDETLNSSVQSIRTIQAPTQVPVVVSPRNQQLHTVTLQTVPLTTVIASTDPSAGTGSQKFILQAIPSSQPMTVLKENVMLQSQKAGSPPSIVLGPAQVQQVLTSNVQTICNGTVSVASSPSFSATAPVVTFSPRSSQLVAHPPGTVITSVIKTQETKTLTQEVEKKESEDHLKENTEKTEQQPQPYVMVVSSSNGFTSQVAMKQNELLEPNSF
# Outline: as §1
# SPIB = SPIB (Homo sapiens, UniProt Q01892 1-262)
# Sequence of SPIB (Q01892 whole entry): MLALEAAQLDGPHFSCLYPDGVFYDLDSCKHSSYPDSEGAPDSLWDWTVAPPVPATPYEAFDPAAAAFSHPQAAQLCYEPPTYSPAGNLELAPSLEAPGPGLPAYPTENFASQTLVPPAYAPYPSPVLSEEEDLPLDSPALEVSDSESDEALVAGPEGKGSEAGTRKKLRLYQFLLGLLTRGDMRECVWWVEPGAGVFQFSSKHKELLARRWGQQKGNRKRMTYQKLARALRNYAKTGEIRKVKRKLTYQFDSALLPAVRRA
# Outline: as §1
# FEV = molecular target: T2, FEV (Homo sapiens, UniProt Q99581 1-238)
# T2 sequence: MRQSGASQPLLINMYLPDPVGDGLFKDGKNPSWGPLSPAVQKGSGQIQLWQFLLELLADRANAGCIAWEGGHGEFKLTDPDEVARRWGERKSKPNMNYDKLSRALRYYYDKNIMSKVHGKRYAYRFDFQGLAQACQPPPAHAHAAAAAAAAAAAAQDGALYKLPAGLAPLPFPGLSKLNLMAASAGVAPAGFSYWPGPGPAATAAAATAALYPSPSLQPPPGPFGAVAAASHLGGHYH
# Outline: as §1
# ETV5 = ETV5 (Homo sapiens, UniProt P41161 1-510)
# Sequence of ETV5 (P41161 whole entry): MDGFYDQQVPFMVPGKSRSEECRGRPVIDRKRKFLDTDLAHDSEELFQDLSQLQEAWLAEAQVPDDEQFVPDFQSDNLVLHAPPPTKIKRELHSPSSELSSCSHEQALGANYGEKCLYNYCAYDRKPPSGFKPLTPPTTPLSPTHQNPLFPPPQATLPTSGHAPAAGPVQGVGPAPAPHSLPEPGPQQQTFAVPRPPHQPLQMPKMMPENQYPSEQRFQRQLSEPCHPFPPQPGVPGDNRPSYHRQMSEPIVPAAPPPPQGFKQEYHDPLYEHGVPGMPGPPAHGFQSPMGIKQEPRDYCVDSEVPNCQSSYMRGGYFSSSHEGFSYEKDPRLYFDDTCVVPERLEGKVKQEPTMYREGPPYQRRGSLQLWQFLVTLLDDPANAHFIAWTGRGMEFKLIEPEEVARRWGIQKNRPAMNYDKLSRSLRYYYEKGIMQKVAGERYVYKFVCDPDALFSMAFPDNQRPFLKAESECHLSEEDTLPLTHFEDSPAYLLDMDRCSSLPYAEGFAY
# Outline: as §1
# ELF4 = ELF4 (Homo sapiens, UniProt Q99607 1-663)
# Sequence of ELF4 (Q99607 whole entry): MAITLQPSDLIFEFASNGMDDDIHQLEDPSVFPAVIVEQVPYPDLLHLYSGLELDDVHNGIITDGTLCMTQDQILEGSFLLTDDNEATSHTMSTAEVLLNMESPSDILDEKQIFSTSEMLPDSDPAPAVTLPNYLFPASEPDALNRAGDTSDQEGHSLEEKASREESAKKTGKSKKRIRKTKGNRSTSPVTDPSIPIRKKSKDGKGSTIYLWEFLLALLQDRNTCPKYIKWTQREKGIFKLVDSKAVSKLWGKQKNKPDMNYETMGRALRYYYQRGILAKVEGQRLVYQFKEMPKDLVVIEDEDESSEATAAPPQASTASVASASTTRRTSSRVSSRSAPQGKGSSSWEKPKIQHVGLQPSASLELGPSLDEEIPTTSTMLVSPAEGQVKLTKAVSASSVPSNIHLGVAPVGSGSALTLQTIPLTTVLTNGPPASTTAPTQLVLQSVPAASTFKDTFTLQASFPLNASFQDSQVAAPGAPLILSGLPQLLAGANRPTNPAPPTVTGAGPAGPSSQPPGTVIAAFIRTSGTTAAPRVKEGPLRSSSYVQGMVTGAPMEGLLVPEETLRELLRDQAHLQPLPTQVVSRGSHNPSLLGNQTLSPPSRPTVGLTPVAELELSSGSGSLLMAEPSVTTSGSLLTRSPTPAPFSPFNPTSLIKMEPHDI
# Outline: as §1
# ELK4 = molecular target: T3, ELK4 (Homo sapiens, UniProt P28324-2 1-405)
# T3 sequence: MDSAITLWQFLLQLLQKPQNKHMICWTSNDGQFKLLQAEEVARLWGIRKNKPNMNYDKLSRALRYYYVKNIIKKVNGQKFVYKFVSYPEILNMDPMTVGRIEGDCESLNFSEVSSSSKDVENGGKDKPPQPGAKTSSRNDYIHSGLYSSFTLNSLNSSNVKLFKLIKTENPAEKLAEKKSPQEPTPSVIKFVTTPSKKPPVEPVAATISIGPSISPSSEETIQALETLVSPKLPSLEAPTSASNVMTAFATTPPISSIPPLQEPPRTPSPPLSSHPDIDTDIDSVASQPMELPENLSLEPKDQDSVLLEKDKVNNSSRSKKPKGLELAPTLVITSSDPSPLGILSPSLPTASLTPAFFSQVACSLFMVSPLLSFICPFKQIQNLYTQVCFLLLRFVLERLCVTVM
# Outline: as §1
# ETV2 = molecular target: T4, ETV2 (Homo sapiens, UniProt O00321 1-342)
# T4 sequence: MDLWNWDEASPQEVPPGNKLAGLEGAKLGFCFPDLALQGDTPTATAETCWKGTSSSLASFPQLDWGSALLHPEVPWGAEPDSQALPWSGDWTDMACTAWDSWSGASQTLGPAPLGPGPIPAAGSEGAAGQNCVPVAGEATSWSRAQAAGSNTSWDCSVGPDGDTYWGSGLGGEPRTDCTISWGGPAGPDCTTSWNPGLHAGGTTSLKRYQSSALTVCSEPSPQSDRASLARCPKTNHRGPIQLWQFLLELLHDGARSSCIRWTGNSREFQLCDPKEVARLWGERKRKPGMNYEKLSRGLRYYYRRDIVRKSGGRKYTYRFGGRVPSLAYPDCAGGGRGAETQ
# Outline: as §1
# ETV1 = ETV1 (Homo sapiens, UniProt P50549 1-477)
# Sequence of ETV1 (P50549 whole entry): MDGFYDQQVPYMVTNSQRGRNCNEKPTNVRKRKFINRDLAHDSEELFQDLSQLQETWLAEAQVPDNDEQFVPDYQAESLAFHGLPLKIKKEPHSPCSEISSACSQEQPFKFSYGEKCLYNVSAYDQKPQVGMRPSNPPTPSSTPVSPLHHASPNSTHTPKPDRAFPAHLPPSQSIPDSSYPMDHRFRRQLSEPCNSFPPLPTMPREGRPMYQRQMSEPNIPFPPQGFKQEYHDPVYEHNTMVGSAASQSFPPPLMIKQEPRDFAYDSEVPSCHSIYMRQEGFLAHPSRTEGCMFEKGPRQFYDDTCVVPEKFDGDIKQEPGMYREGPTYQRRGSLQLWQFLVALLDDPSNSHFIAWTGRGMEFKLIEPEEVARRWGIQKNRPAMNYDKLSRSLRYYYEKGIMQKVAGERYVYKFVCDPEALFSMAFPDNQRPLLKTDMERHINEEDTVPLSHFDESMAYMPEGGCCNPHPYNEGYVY
# Outline: as §1
# ERF = molecular target: T5, ERF (Homo sapiens, UniProt P50548 1-548)
# T5 sequence: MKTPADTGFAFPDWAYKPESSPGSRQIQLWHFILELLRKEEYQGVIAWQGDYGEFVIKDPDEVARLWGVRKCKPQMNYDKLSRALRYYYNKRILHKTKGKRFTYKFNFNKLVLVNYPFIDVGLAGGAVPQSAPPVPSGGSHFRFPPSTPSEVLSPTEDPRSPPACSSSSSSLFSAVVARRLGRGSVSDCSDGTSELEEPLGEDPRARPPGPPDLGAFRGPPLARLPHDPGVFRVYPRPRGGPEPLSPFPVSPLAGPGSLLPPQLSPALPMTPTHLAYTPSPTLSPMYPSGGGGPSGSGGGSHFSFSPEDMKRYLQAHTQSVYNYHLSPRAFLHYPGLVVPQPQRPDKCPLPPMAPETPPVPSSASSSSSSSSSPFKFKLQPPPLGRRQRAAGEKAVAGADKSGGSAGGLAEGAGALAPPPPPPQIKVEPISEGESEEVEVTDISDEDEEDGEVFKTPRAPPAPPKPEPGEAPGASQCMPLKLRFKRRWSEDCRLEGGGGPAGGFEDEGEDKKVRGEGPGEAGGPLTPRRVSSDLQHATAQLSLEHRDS
# Outline: as §1
# ETV3L = molecular target: T6, ETV3L (Homo sapiens, UniProt Q6ZN32 1-361)
# T6 sequence: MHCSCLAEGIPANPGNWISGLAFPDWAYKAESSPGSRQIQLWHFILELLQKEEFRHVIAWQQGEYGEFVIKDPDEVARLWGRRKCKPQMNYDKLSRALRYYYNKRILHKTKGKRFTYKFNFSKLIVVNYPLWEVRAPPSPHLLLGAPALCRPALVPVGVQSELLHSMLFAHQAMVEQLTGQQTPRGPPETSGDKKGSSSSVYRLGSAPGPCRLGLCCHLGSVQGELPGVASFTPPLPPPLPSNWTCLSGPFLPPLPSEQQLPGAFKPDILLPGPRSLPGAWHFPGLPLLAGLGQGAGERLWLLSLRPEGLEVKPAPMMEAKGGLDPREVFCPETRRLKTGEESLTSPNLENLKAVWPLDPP
# Outline: as §1
# ETS2 = molecular target: T7, ETS2 (Homo sapiens, UniProt P15036 1-469)
# T7 sequence: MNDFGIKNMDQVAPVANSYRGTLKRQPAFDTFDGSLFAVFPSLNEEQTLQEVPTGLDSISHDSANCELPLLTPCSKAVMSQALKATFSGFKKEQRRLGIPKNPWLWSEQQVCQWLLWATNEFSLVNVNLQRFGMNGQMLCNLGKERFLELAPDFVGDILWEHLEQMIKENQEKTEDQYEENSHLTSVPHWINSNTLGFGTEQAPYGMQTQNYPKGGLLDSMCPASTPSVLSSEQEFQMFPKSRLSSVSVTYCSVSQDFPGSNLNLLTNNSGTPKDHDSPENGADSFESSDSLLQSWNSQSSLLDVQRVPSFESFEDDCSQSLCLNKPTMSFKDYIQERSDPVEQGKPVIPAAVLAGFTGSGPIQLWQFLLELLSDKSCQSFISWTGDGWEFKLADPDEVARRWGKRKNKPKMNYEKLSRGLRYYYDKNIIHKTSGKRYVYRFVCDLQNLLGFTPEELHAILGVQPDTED
# Outline: as §1
# ETV7 = molecular target: T8, ETV7 (Homo sapiens, UniProt Q9Y603 1-341)
# T8 sequence: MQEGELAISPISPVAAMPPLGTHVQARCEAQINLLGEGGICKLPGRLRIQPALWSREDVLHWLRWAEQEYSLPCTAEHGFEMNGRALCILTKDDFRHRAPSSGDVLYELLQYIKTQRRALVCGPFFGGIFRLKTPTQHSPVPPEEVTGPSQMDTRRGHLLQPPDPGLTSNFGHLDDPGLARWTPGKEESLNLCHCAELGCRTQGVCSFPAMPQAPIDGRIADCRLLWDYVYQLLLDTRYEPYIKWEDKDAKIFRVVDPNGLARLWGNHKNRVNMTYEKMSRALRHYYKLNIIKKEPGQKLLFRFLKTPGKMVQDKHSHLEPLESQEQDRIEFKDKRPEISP
# Outline: as §1
# ETV6 = ETV6 (Homo sapiens, UniProt P41212 1-452)
# Sequence of ETV6 (P41212 whole entry): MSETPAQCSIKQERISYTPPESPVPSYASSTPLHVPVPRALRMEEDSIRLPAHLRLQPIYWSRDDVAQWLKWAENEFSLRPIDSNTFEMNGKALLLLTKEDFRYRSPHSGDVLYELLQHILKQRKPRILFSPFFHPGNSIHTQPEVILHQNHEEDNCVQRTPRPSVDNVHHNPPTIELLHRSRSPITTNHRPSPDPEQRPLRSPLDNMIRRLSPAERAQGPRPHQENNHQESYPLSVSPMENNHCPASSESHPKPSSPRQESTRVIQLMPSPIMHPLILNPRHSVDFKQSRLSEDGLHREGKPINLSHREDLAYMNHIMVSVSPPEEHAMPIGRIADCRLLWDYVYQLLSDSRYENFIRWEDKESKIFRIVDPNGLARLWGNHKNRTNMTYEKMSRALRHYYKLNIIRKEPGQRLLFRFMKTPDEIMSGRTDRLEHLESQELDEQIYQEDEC
# Outline: as §1
sequence,measurement,setting,value
CGCACG,binding signal,GABPA,"1.02 fold enrichment (6-mer frequency, TF over GST control)"
same,binding signal,ELF1,"1.01 fold enrichment (6-mer frequency, TF over GST control)"
same,binding signal,SPIB,"1.06 fold enrichment (6-mer frequency, TF over GST control)"
same,binding signal,FEV,"1.02 fold enrichment (6-mer frequency, TF over GST control)"
same,binding signal,ETV5,"1.06 fold enrichment (6-mer frequency, TF over GST control)"
same,binding signal,ELF4,"1.04 fold enrichment (6-mer frequency, TF over GST control)"
same,binding signal,ELK4,"1.1 fold enrichment (6-mer frequency, TF over GST control)"
same,binding signal,ETV2,"1.09 fold enrichment (6-mer frequency, TF over GST control)"
same,binding signal,ETV1,"1.04 fold enrichment (6-mer frequency, TF over GST control)"
same,binding signal,ERF,"1.06 fold enrichment (6-mer frequency, TF over GST control)"
same,binding signal,ETV3L,"1.01 fold enrichment (6-mer frequency, TF over GST control)"
same,binding signal,ETS2,"1.02 fold enrichment (6-mer frequency, TF over GST control)"
same,binding signal,ETV7,"1.06 fold enrichment (6-mer frequency, TF over GST control)"
same,binding signal,ETV6,"1.08 fold enrichment (6-mer frequency, TF over GST control)"
